An excerpt weighted towards active compounds, which were near 4% of everything screened.
Rv3671c inh: Rv3671c serine protease inhibitors, primary screen, biochemical, fluorescence polarization, M. tuberculosis H37Rv | inhibition, % at 5.96 µM | hit rate 0.048% among 320,000 | AID 2606, 2010; in the data active means inhibition above about 38%;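 further: extracellular domain of Rv3671c used as enzyme; 0% = enzyme with DMSO and 100% = no enzyme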
GDH-TPI counter-1: GDH-TPI coupling enzyme inhibitors, primary screen, artefact control for M. tuberculosis FBA inhibitor project, biochemical, absorbance, full deck; GDH-TPI coupled enzyme counterscreen, NADH absorbance; inhibition, % at 4.8 µM; hit rate 1.2% among 360,000; in the data active means inhibition above about 30%;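 further: 0% = DMSO wells and 100% = wells lacking the enzyme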
RecA splice inh: Mtb RecA intein splicing inhibitors, primary screen, biochemical, fluorescence, HTS. cell-free RecA intein splicing. AID 2221, 2009. inhibition, % (concentration not given with the values). hit rate 0.75% among 290,000. Protein RecA (Mycobacterium tuberculosis (strain ATCC 25618 / H37Rv)), P9WHJ3; in the data active means inhibition above about 30%;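 further: 0% = vehicle wells and 100% = reference inhibitor control wells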
Mtb UGM inh: M. tuberculosis UGM enzyme inhibitors, primary screen, biochemical, fluorescence polarization, single point; inhibition, % at 10 µM; AID 504406, 2011; purified UGM, fluorescence polarization probe displacement; hit rate 0.06% among 320,000; in the data active means inhibition above about 10%, passing the limit was not always enough
Mtb FBA inh: Mtb FBA enzyme inhibitors, primary screen, biochemical, fluorescence, strain H37Rv. hit rate 2.3% among 360,000. inhibition, % at 1 µM. purified M. tuberculosis FBA, fluorescence read-out. Fructose-bisphosphate aldolase (Mycobacterium tuberculosis (strain ATCC 25618 / H37Rv)), …;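 further: 0% = vehicle and 100% = reference inhibitor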
Target sequence (P9WQA3 whole entry, looked up): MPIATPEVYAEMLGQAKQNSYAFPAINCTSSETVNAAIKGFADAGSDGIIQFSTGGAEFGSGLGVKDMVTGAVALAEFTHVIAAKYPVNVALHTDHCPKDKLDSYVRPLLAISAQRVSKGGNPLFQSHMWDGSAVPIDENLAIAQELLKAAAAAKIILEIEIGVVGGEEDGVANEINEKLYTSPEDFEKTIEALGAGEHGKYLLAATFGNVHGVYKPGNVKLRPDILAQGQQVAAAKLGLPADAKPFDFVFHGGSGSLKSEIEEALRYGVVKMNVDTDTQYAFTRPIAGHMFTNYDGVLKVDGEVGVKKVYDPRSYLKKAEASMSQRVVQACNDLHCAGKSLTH
Mtb bLac sens: beta-lactam sensitization of Mtb H37Rv, H37Rv; M. tuberculosis H37Rv growth with meropenem, percent inhibition; hit rate 0.27% among 330,000; inhibition, % at 25 µM; call rule not given here;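 further: growth measured after seven days incubation then overnight dye step; 0% = bacteria only wells and 100% = bacteria with antibiotic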
Mtb FBA confirm: M. tuberculosis aldolase blockers, biochemical, fluorescence, strain H37Rv, confirmation; shares compounds with Mtb FBA inh; purified M. tuberculosis FBA, fluorescence read-out; inhibition, % at 1 µM; hit rate 78% among 5,600;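 further: 0% = vehicle wells and 100% = reference inhibitor wells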
GDH-TPI counter-2: GDH-TPI coupling enzyme inhibitors, artefact control for M. tuberculosis FBA inhibitor project, biochemical, fluorescence, high throughput; inhibition, % at 1 µM; hit rate 81% among 5,600; GDH-TPI coupled enzyme counterscreen; shares compounds with Mtb FBA inh; in the data active means inhibition above about 10%
* hit, by the source's call; . = no result shown; + = active, no number. Unless noted, no stated cut-off is given here; in the data, active means inhibition above about 27%; inactive means the rest.

SMILES	Rv3671c inh	GDH-TPI counter-1	RecA splice inh	Mtb UGM inh	Mtb FBA inh	Mtb bLac sens	Mtb FBA confirm	GDH-TPI counter-2
Cc1cccc2c(=O)n3c(cc12)-c1[nH]c2ccccc2c1CC3	.	8.6	.	.	82.7*	.	168.1*	109.6*
Cn1ncc(Cl)c1C(=O)NCc1ccc(Cl)cc1	8.5	3.7	0.2	-2.1	2.3	1.2	.	.
Cc1noc(C)c1COC(=O)CCOc1ccccc1	-15.1	1.3	1.0	2.5	4.5	7.7	.	.
COc1cc(/C=N/n2c(-c3ccccc3)n[nH]c2=S)ccc1O	11.6	14.7	-1.5	-3.1	-4.0	-1.6	.	.
Cc1ccc(S(=O)(=O)NCC(=O)OCc2cc(=O)oc3cc(C)ccc23)cc1	-1.4	13.4	.	-1.6	3.0	-6.1	.	.
O=C(CCCCCN1C(=O)c2ccccc2C1=O)Oc1ccc2c3c(c(=O)oc2c1)CCC3	3.5	1.9	-0.6	0.0	61.9*	75.7	-3.0	-2.9
CCSc1nc2c(c(=O)[nH]1)C(c1ccc(C)cc1)C1=C(CCCC1=O)N2 (centres undefined)	2.5	6.2	-2.0	1.0	29.3*	-8.0	147.6*	126.4*
CCCc1cc(N2CCN(C(=O)c3ccco3)CC2)n2c(nc3ccccc32)c1C#N	-3.3	0.6	-89.6	-0.9	32.5*	0.4	99.9*	84.2*
COCCNC(=O)c1c(NC(=O)c2ccco2)n(Cc2ccccc2)c2nc3ccccc3nc12	-7.2	5.0	-153.7	0.5	74.8*	57.1	64.6*	64.8*
O=C(OCC(=O)N1CCN(c2ccccc2)CC1)c1ccccc1NCCO	7.0	19.4	-6.3	0.6	100.5*	3.0	+	+
COc1ccc(C2Nc3ccccc3C(=O)N2Cc2ccccc2)cc1CN1CCOCC1 (centres undefined)	-1.4	5.2	.	5.4	96.8*	-19.4	57.9*	50.3*
CCc1cc2c(=O)c(-c3nc4ccccc4[nH]3)coc2c(CN2CCCCC2C)c1O (centres undefined)	6.6	19.8	-2.1	1.0	-4.3	48.2	.	.
CCOC(=O)NN1C(=O)c2ccccc2NC1c1ccccc1F (centres undefined)	-7.2	2.2	0.8	0.5	37.2*	-2.4	51.0*	32.3*
Cc1ccc(SCC(=O)NNC(=O)CCS(=O)(=O)c2ccccc2)cc1	-5.5	7.7	.	3.1	-1.3	-4.5	.	.
CC1(C)Oc2cc3oc(C(=O)O)cc(=O)c3cc2-c2ccccc21	.	18.6	.	.	94.7*	.	19.2	6.2
c1ccc(Oc2ccccc2-c2cc(NCCc3cccnc3)n3nccc3n2)cc1	.	7.5	.	.	17.0	.	.	.
Cc1ccc2ccc(C#N)cc2c1O	.	17.7	.	.	35.6*	.	+	+
c1ccc2c(c1)[nH]c1c(N3CCN(C4CCCCC4)CC3)ncnc12	-10.1	7.1	0.6	1.8	33.5*	5.7	40.2*	22.5*
Cc1cccc(CN2CCN([C@H]3CS(=O)(=O)N[C@@H]3COCc3ccccc3)CC2)c1	.	.	.	.	-1.6	.	.	.
O=C(NCc1cccnc1)c1ccc2c(c1)N(Cc1ccccc1)CCS2	-10.3	3.4	-1.6	0.8	75.5*	-1.6	162.9*	124.5*
Nc1ccccc1C(=O)OCC(=O)N1CCc2ccccc21	.	1.5	-1.0	.	34.5*	.	59.2*	43.5*
Cc1[nH]n2c(=O)c3c(nc2c1-c1ccccc1)CCCC3	0.5	4.3	1.1	0.0	4.9	99.8	.	.
O=C(Oc1ccc2c(=O)c(Oc3ccc4ccccc4c3)coc2c1)c1ccco1	-3.4	-9.8	2.5	-0.7	39.7*	-0.1	42.1*	35.3*
COc1ccc2nc3oc(C(=O)NC4CCN(Cc5ccccc5)CC4)cc3cc2c1	5.5	13.0	.	-5.8	32.4*	-3.7	5.8	2.2
CCCn1nc(C(=O)Nc2cc(OCC)c(N3CCOCC3)cc2OCC)c2ccccc2c1=O	.	5.5	.	.	-2.1	.	.	.
SMILES	Rv3671c inh	GDH-TPI counter-1	RecA splice inh	Mtb UGM inh	Mtb FBA inh	Mtb bLac sens	Mtb FBA confirm	GDH-TPI counter-2
CCCc1cc(NCCCN2CCOCC2)n2c(nc3ccccc32)c1C#N	-1.0	4.1	-101.0	-2.2	100.8*	-13.9	53.7*	41.2*
CN(C(=O)COC(=O)c1ccccc1NCCO)C1CCS(=O)(=O)C1 (centres undefined)	-0.7	3.2	-9.5	3.7	103.3*	-4.6	124.0*	92.6*
COC(=O)c1cc(-c2c(C)oc3cc(OC)ccc3c2=O)c(C)o1	-1.1	-7.4	4.6	1.8	-3.3	2.9	.	.
O=C1C=CC2(O[C@H](c3ccccc3)[C@@H](c3ccccc3)O2)[C@H](Sc2ccccc2O)C1	.	1.4	.	.	-1.0	.	.	.
COc1cc(OC)cc(-c2noc(-c3csc([C@@H]4O[C@H](CO)[C@H](O)[C@H](O)[C@H]4O)n3)n2)c1	.	-4.4	.	.	4.0	.	.	.
CCOC(=O)C1CCN(C(=O)Nc2ccc3nc(C)c(C)nc3c2)CC1	3.3	11.4	-0.4	1.0	78.1*	-6.4	114.6*	77.1*
COc1ccccc1-n1cc(-c2ccccc2)c2c(=S)nc[nH]c21	-5.6	18.1	8.6	2.0	0.4	-4.0	.	.
CCCn1c(=O)[nH]c(=O)c2c1nc(-c1cccs1)n2CCOC	4.2	14.6	0.5	1.6	89.5*	9.0	+	167.3*
CCOC(=O)c1c(-c2ccccc2)oc2ccc(OCC(O)CN(C)C)cc12 (centres undefined)	-7.3	6.0	1.3	0.1	47.9*	35.7	43.5*	32.2*
O=S(=O)(O)c1nc2ccccc2n1Cc1cccc2ccccc12	-1.3	.	2.4	1.5	.	-9.2	.	.
Cc1cc(OC(C)C(=O)NCC2CCC(C(=O)O)CC2)c2c(C)cc(=O)oc2c1 (centres undefined)	-10.5	8.8	.	-0.1	86.5*	-5.4	194.7*	190.3*
Cc1ccccc1N(C(=O)c1snc(C(N)=O)c1N)C(C(=O)NC1CCCCC1)c1ccc(O)cc1 (centres undefined)	-19.9	8.2	1.4	-2.7	34.9*	6.1	6.3	-0.3
COc1ccc(N2CCN(C(=O)c3cc([N+](=O)[O-])ccc3N3CCN(CCO)CC3)CC2)cc1	1.3	29.2	-0.9	-0.4	-0.2	0.6	.	.
CCN(CC)CCOC(=O)c1cccc2c1-c1ccccc1C2O (centres undefined)	15.0	-4.1	4.4	-2.5	29.0*	-7.6	46.4*	35.1*
COc1cc2c(cc1OC)C(C)N(C(=O)c1cccs1)CC2 (centres undefined)	3.4	-5.9	2.3	-0.8	-1.1	-6.4	.	.
Cc1ccccc1CNC(=O)C1CCCN(c2nnc(C)c3c(C)n(-c4ccccc4)nc23)C1 (centres undefined)	-4.3	0.5	-0.4	3.8	27.7*	-2.8	110.6*	104.8*

Screens from PubChem.
